Source: PubChem BioAssay
Luc counter: Kinase-Glo luciferase inhibition (counter-screen); Potency, µM (top dose mostly 38.3 µM), without a hit: at the highest dose activity change, negative = inhibition, hits mostly inhibitors; Q27757; 200,000 compounds, 0.28% hits; AID 1379; Kinase-Glo luciferase, ATP luminescence, 8 min; also: % is scaled to controls: 0 for no effect and ±100 for the full control effect; nearly all actives have a fitted effect of over 60% in size
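Substrate mix (final 50 mM imidazole pH 7.2, 50 mM KCl, 7 mM MgCl2, 10 uM ATP, 0.01% Tween 20, 0.05% BSA) plus pin-tool compound, then Kinase-Glo detection mix; 8 min ambient, luminescence read.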
ELG1 genotoxic: genotoxicity induction in ELG1-luciferase HEK293T cells; 330,000 compounds, 1.3% hits; HEK293T ELG1-luciferase reporter, luminescence, 16 h; Potency, µM (top dose mostly 46 µM), for inactives: at the highest dose activity change, positive = activation, actives largely listed as activators; AID 504466; also: % of control where 0% means no effect; nearly all actives have a fitted effect of over 60% in size
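ELG1-luciferase HEK293T cells, 2,000/well; compound pinned in; 16 hr, 37 °C, 5% CO2; ONE-Glo, 30 min RT; luminescence on CCD imager.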
FLuc counter: firefly luciferase modulation, counter-screen for miR-21 project; P08659; purified FLuc, Km substrates, luminescence inhibition; Potency, µM (highest dose often 57.5 µM), without a hit: top-dose activity change, negative = inhibition, actives largely listed as inhibitors; 360,000 compounds, 6.9% hits; AID 588342;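 also: plate controls were vehicle for no effect and reference inhibitor for full effect; nearly all actives have a fitted effect of over 55% in size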
Target sequence (P08659 whole entry, looked up): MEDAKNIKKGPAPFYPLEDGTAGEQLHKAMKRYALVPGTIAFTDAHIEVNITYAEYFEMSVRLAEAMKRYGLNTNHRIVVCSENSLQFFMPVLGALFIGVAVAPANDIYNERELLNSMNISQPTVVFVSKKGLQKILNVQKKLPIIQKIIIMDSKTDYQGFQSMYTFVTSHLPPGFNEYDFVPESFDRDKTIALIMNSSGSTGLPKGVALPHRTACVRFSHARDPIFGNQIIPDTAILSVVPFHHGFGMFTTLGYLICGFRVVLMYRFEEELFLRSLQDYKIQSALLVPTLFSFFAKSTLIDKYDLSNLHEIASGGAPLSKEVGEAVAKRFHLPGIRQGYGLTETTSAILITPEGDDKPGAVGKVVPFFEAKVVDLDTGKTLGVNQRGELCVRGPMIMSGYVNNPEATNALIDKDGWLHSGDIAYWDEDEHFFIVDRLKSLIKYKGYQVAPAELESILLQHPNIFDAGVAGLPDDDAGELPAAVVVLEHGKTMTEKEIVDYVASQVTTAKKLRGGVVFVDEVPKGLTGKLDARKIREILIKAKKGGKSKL
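Purified P. pyralis luciferase, 10 nM final, with Km-level 10 uM D-luciferin and 10 uM ATP in 50 mM Tris acetate pH 7.5, 10 mM Mg acetate, 0.01% Tween-20, 0.05% BSA; 6-point qHTS titration about 60 µM downward; luminescence read.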
SMN2 splice enh: SMN2 splice variant enhancement; HEK293 SMN2-luciferase splicing reporter, luminescence, 30-36 h; Potency, µM (series often up to 46.1 µM), for the others: at the highest dose activity change, positive = activation, hits mostly activators; 210,000 compounds, 2.8% hits; also: % of control where 0% means no effect; nearly all actives have a fitted effect of over 55% in size
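HEK293 cells carry an SMN2 […]–luciferase reporter in which exon 7 inclusion puts luciferase in frame. Cells were plated 10-12 h before compound addition, then incubated 30-36 h at 37C. ONE-Glo luminescence was read; sodium butyrate at 4.5 mM final served as control.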
Rab9 promoter act: Rab9 promoter activation; Huh7 Rab9 promoter-luciferase reporter, luminescence, 24 h; Potency, µM (series often up to 9.22 µM), for inactives: top-dose activation, negative = inhibition, hits mostly activators; 320,000 compounds, 2.8% hits; also: % of control where 0% means no effect; nearly all actives have a fitted effect of over 60% in size
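Measured in stably transfected Huh7 cells bearing a Rab9 promoter–luciferase construct: 24 h compound treatment at 37 °C, followed by luminescence detection.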
NPC1 promoter act: activates the NPC1 promoter; Potency, µM (doses to about 9.22 µM), for the others: at the top dose activation, actives largely listed as activators; Huh7 NPC1 promoter luciferase reporter, 24 h; AID 485313; 320,000 compounds, 2.4% hits; also: % of control where 0% means no effect; nearly all actives have a fitted effect of over 60% in size
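Huh7 reporter cells (NPC1 promoter driving luciferase) are dosed with compound for 24 h at 37 °C, 5% CO2; luciferase detection reagent is then added and luminescence measured after 10 min at ambient temperature.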
* hit, by the source's call; [ ] = dose if it differs, or a comment. The list is not random: actives were taken first. Their share in the collection is about 7.4%. Calls follow the shape of the dose curve; as a rule, active = well fitted curve in the direction sought with a large enough effect; inconclusive = small, poorly fitted or top-dose-only effect, or another doubt; inactive = no such curve, though single readings can be large; an effect the other way counts as inactive or inconclusive. Potency is read from the fitted curve at half-maximal effect.

Results for O=C(CC1CCCC1)Nc1nc2ccccc2[nH]1 ?
Luc counter: -6%; ELG1 genotoxic: 16µM*; FLuc counter: 9.5µM*; SMN2 splice enh: 13µM*; Rab9 promoter act: 2.8µM*; NPC1 promoter act: 3.5µM*

How did COc1ccc(-c2csc(N3CCC(C(N)=O)CC3)n2)cc1 do in these assays?
ELG1 genotoxic: 7%; FLuc counter: 21µM*; Rab9 promoter act: inconclusive; NPC1 promoter act: 26%

How did Cc1ccc2sc(N(CCCN(C)C)C(=O)CN3C(=O)c4ccccc4C3=O)nc2c1C do in these assays?
Luc counter: 2%; ELG1 genotoxic: -3%; FLuc counter: 2%; SMN2 splice enh: -14%; Rab9 promoter act: -10%; NPC1 promoter act: -1%

What do the screens show for `O=C(Nc1ccc(F)cc1F)c1ccc2c(=O)n3c(nc2c1)CCC3`?
ELG1 genotoxic: inconclusive; FLuc counter: 11µM*; Rab9 promoter act: 1.1µM*; NPC1 promoter act: 1.1µM*

Results for Cc1cc(C)c(OCC(=O)N(Cc2ccc(N(C)C)cc2)CC2CCCO2)c(C)c1 (stereo not drawn) ?
FLuc counter: 1%; SMN2 splice enh: 5%

Results for CCOC(=O)Cn1nc(NC(=O)c2cc(OC)cc(OC)c2)cc1C ?
ELG1 genotoxic: 4%; FLuc counter: -11%; Rab9 promoter act: 4%; NPC1 promoter act: 8%

What do the screens show for `COc1ccc(-c2cc(C(=O)Oc3ccc([N+](=O)[O-])cc3)c3ccccc3n2)cc1`?
Luc counter: -3%; ELG1 genotoxic: 13%; FLuc counter: 5.4µM*; SMN2 splice enh: inconclusive; Rab9 promoter act: 22%; NPC1 promoter act: 15%

What do the screens show for `O=C(COC(=O)c1cc(Cl)ccc1O)NNC(=O)c1ccccc1F`?
ELG1 genotoxic: 0%

What do the screens show for `COc1cc(C)ccc1OCc1cc(C(=O)NCCN2CCOCC2)no1`?
ELG1 genotoxic: inconclusive; FLuc counter: 11µM*; Rab9 promoter act: 4µM*; NPC1 promoter act: 2.2µM*

What do the screens show for `N#Cc1ccccc1NC(=O)c1ccc2c(Cl)c3c(nc2c1)CCCC3`?
Luc counter: 0%; ELG1 genotoxic: 12%; FLuc counter: 3.8µM*; SMN2 splice enh: 10µM*; Rab9 promoter act: 3.5µM*; NPC1 promoter act: inconclusive

Results for O=C(CSc1nc2ncccc2[nH]1)Nc1ccc2c(c1)OCO2 ?
ELG1 genotoxic: -4%; FLuc counter: inconclusive; Rab9 promoter act: -2%; NPC1 promoter act: 1%

Results for Cc1ccc(NC(=O)c2cccs2)cc1 ?
Luc counter: -11%; ELG1 genotoxic: 13µM*; FLuc counter: 12µM*; SMN2 splice enh: inconclusive; Rab9 promoter act: 2.5µM*; NPC1 promoter act: 2.5µM*

What do the screens show for `COC(=O)CCCC(=O)N1CCC(CCC(=O)NC2CC2)CC1`?
ELG1 genotoxic: 5%; FLuc counter: 0%; Rab9 promoter act: -5%; NPC1 promoter act: -1%

Results for CCOC(=O)c1sc2nc3c(cc2c1N)COC(C)(C)C3 ?
Luc counter: -1%; ELG1 genotoxic: inconclusive; FLuc counter: 6.7µM*; SMN2 splice enh: 11µM*; Rab9 promoter act: 2.5µM*; NPC1 promoter act: 2.8µM*

What do the screens show for `CN(C)c1ccc(/C=C(\C#N)c2ccccn2)cc1`?
Luc counter: 7.9µM*; ELG1 genotoxic: inconclusive; FLuc counter: 0.24µM*; Rab9 promoter act: 0.4µM*; NPC1 promoter act: 0.45µM*

Results for CC#CC(=O)N1CCC(n2nccc2NC(=O)c2ccc3c(c2)OCO3)CC1 ?
ELG1 genotoxic: 17%; FLuc counter: 3%; Rab9 promoter act: 20%; NPC1 promoter act: -7%

Results for COc1ccc(C(c2c(C)n(C)n(-c3ccccc3)c2=O)c2c(C)n(C)n(-c3ccccc3)c2=O)c(OC)c1OC ?
ELG1 genotoxic: -3%; FLuc counter: 4%; Rab9 promoter act: 1%; NPC1 promoter act: -3%
